Sampled rows, rich in hits. Any-hit rate of the full collection: about 11%.
Sfp PPTase inh – inhibitors of Bacillus subtilis Sfp phosphopantetheinyl transferase; Q9F4F7; Biochemical Sfp PPTase activity, qHTS; Potency, µM, for the others: largest response in the series, negative = inhibition, most hits filed as inhibitors; 3.5% of 310,000 active;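 also: the enzyme is Sfp with the accession as filed and its product quenches rhodamine fluorescence; potency is read from the fitted curve at half-maximal effect; 0% = enzyme reaction without inhibitor and -100% = no enzyme wells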
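Buffer: 50 mM Hepes-Na pH 7.6, 10 mM MgCl2, 0.01% Nonidet P-40, 0.01% BSA. Enzyme 15 nM, pre-exposed to compound 15 min; substrates then added and fluorescence change tracked over 30 min.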
FBPA coupling cs – counter-screen for Giardia aldolase inhibitors: coupling enzyme system. coupling enzyme system counterscreen, AmpLite Red fluorescence. activity change, negative = inhibition, % at 58.2 µM, hits read low. 0.67% of 290,000 active. AID 2472; in the data active = activity change below about -30%
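Final compound at 57.5 uM, incubated 10 min at RT with coupling enzyme reagent (glyceraldehyde-3-phosphate), then 20 min with substrate and AmpLite Red detection. Fluorescence read at 525/598 nm; tests interference with the coupling assay, not aldolase inhibition.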
Tau FP inhib – inhibitors of human tau fibril formation; P10636; K18 P301L tau heparin fibrillization, Alexa594 FP, 6 h; Potency, µM (titrated, usually from 57.7 µM), without a hit: at the top dose activity, negative = inhibition, hits mostly inhibitors; 0.39% of 280,000 active; also: potency is read from the fitted curve at half-maximal effect; nearly all actives have a fitted effect of over 55% in size
Target sequence (P10636 561-689 P618L limits assumed): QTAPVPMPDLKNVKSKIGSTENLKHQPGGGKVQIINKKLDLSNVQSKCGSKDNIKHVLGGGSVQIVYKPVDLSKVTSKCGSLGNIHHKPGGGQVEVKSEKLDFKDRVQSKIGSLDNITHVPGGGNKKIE
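Human K18 P301L fragment (15 uM unlabeled plus 0.24 uM Alexa 594-labeled) in 100 mM sodium acetate pH 7 with compound, aggregation induced by 20 uM heparin for 6 hr at 37 C. ThT (30 uM) added for 1 hr, then Alexa 594 FP read.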
Tau fluor counter – counter-screen for tau fibril formation inhibitors; tau K18 P301L Alexa594 fluorescence, heparin fibrillization; Potency, µM (titrated, usually from 57.7 µM), for the others: at the highest dose activity change, negative = decrease; 0.93% of 280,000 active; also: potency is read from the fitted curve at half-maximal effect; nearly all actives have a fitted effect of over 55% in size
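Human tau K18 P301L (15 uM unlabeled, 0.24 uM Alexa 594-labeled) in 100 mM sodium acetate pH 7 with 20 uM heparin, 6 hr at 37 C. ThT 30 uM added, 1 hr ambient; Alexa 594 FP and total fluorescence read at 555/632 nm.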
Tau ThT inhib – blocks human tau fibril formation measured by thioflavin T; 2.1% of 270,000 active; recombinant tau K18 P301L, heparin-induced fibrillization, ThT fluorescence; AID 1460; Potency, µM (doses to about 57.4 µM), inactives show at the highest dose activity, negative = inhibition, actives largely listed as inhibitors; also: potency is read from the fitted curve at half-maximal effect; nearly all actives have a fitted effect of over 55% in size
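Using a mix of unlabeled (15 uM) and Alexa 594-labeled (0.24 uM) tau K18 P301L, heparin-triggered fibrillization over 6 hr at 37 C was scored by ThT fluorescence.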
G9a block – G9a (human) methyltransferase inhibition; 8.8% of 350,000 active; Q96KQ7; G9a H3K9 monomethylation, AlphaScreen, 2 h; Potency, µM (series often up to 102 µM), without a hit: top-dose activity, negative = inhibition, usual class: inhibitors; also: potency is read from the fitted curve at half-maximal effect; nearly all actives have a fitted effect of over 75% in size
Target sequence (Q96KQ7 913-1193 limits assumed): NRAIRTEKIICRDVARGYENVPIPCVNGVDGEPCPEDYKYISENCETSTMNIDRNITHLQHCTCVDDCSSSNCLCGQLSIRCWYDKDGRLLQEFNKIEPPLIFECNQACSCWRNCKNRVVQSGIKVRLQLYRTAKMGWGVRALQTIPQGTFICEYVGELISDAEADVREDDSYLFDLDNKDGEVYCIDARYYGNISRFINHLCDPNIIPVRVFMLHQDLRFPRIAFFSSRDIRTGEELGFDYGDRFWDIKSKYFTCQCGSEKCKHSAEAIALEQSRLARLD
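Quantitative HTS format: methyltransferase activity on a biotin-tagged H3K9 peptide is measured by AlphaScreen, using a rabbit anti-monomethyl-H3K9 antibody with streptavidin donor and anti-IgG acceptor beads. Final levels are 20 nM enzyme, 500 nM peptide, 20 uM SAM; 2 h RT.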
Numbers without * were called inactive; ? = inconclusive; · = not tested or not shown; ! = a repeat was not active; [ ] = remark or other dose. Unless noted, calls follow the shape of the dose curve; as a rule, active = well fitted curve in the direction sought with a large enough effect; inconclusive = small, poorly fitted or top-dose-only effect, or another doubt; inactive = no such curve, though single readings can be large; an effect the other way counts as inactive or inconclusive. Unless noted, % is scaled to controls: 0 for no effect and ±100 for the full control effect.

SMILES | Sfp PPTase inh | FBPA coupling cs | Tau FP inhib | Tau fluor counter | Tau ThT inhib | G9a block
COC(=O)C1=C(O)/C(=C\c2cc(C)n(-c3ccccc3C)c2C)N=C1C | 45µM* | -42* | 3% | -21% | ? | 20µM*
COC(=O)CNC(=O)/C=C/c1cc(Br)ccc1OC | 8% | 0 | -4% | -5% | -4% | -32%
COC(=O)[C@H](Cc1ccccc1)NC(=O)O[C@@H]1Cc2cc(OC)ccc2O[C@H]1c1cccc(OC)c1 | ? | 3 | 1% | -13% | -11% | ·
O=C(CC1C(=O)NCCN1Cc1cccc(F)c1)NC1CCCCC1 (centres undefined) | 2% | · | · | · | · | ?
Cc1ccc2[nH]c3c(N4CCc5ccccc5C4)ncnc3c2c1 | 2% | 0 | ? | 25µM*[quencher] | ? | ?
Cc1ncc(CSSCc2cnc(C)c(O)c2CO)c(CO)c1O | 12% | · | · | · | · | 6%[59 µM]
COc1ccc(OC)c(Cc2nnc(CCC(=O)NCc3ccc(C)s3)o2)c1 | 0% | -3 | 8% | -30% | ? | 25µM*
CCN(CC)CCCNC(=O)c1ccc2nc(N3CCCCC3)sc2c1 | · | · | 0% | 5% | 9% | -2%[59 µM]
COc1ccc(C(=O)Nc2ccc3nc(C)sc3c2)cc1OC | 16% | 2 | 2% | -10% | ? | -5%[59 µM]
Cn1cccc1-c1cc(C(=O)N2CCc3c([nH]c4ccccc34)C2c2ccccn2)[nH]n1 (centres undefined) | ? | 0 | 8% | -24% | -12% | 35µM*
Cc1ccc(CN(C(=O)COc2cccc(Cl)c2)c2ccccn2)o1 | · | · | -5% | -4% | 1% | 7%[59 µM]
C=CCOC(=O)C(C(C)=O)C(NC(=O)OC)c1cccc(F)c1 (centres undefined) | -15% | 1 | 7%[11.6 µM] | -9%[11.6 µM] | -7%[11.5 µM] | ·
COc1ccccc1-c1ocnc1C(=O)Nc1ccc(N2CCOCC2)cc1N1CCOCC1 | -14% | 0 | · | · | · | 50µM*
Cc1ccc(-n2c3c(cc(-c4nc(-c5ccc(Cl)cc5)cs4)c2=O)C(=O)CC(C)(C)C3)cc1C | · | · | -4% | -16% | -8% | 16µM*
COc1ccc2oc(C(=O)c3ccccc3)c(N)c2c1 | 5% | · | ? | ? | ? | 3%
CCOC(=O)COc1ccccc1C1C(C(=O)OC)=C(C)NC2=C1C(=O)c1ccccc12 (centres undefined) | · | · | 11% | 14µM*[quencher] | 14µM* | 13µM*
COC(=O)c1cc2c(ccn2-c2ccc(F)cc2)n1C(C)C | -23% | · | -4% | -21% | -18% | -8%[0.0925 µM]
Cc1ccc(N=C2C(=O)Nc3ccccc32)cc1 | -1% | -5 | · | · | · | 11%
CCOC(=O)c1sc(NC(=O)c2ccco2)c(C#N)c1C | -16% | -1 | 7% | -16% | -18% | 45µM*
NC(=O)c1sc2nc(N3CCOCC3)c3c(c2c1N)CCCC3 | 45µM* | 0 | 8% | -24% | -26% | 71µM*
Cc1cc(Cl)cc(Cl)c1OCCOCCN(C)C | -20% | 3 | 1% | 1% | -6% | 11µM*
CC(C)(C)c1ccc(C(=O)NC(=S)N2CCCCCC2)cc1 | 16% | · | · | · | · | 5%
CCN(C(=O)CSc1nnnn1-c1ccccc1)c1c(N)n(Cc2ccccc2)c(=O)[nH]c1=O | -19% | 1 | -7% | -8% | -15% | 13µM*
COc1ccc(OC2C=CC(C#Cc3ccc(C(C)(C)C)cc3)OC2CO)cc1 (centres undefined) | 15% | -2 | 5%[11.6 µM] | -28%[11.6 µM] | ? | ·
Cc1cc(-c2ccc(N=Nc3ccc4c(S(=O)(=O)O)cc(S(=O)(=O)O)c(N)c4c3O)c(C)c2)ccc1N=Nc1ccc2c(S(=O)(=O)O)cc(S(=O)(=O)O)c(N)c2c1O | 10µM*! | -38* | 3.2µM* | 0.79µM*[quencher] | 1.4µM* | ?
SMILES | Sfp PPTase inh | FBPA coupling cs | Tau FP inhib | Tau fluor counter | Tau ThT inhib | G9a block
Cc1cc(C)c2[nH]c(=O)c(CN(CC3CCCO3)C(=S)NCc3ccco3)cc2c1 (centres undefined) | -5% | 0 | -2% | 5% | 6% | 22%[59 µM]
NC(=O)CSc1nc2ccccc2c(=O)n1CCc1ccccc1 | -8% | -3 | · | · | · | 79µM*
CCn1c(SCC(=O)NCCOC)nc2sc(C)c(C)c2c1=O | 45µM* | 3 | -6% | -3% | -2% | -3%[12.7 µM]
O=C(Nc1ccc(Cl)cc1)Nc1cccc2nsnc12 | ? | -6 | 14µM* | ? | ? | 66%[12.7 µM]
Cc1ccc(NC(=S)N/N=C/c2c(C)[nH]c3ccccc23)cc1 | 19% | -2 | 9% | 14µM*[quencher] | ? | 50µM*
CCOc1cc2c(C#N)c(N3CCNCC3)nc(N)c2c(N)n1 | 11% | -2 | 5% | -22% | -17% | ?
Cc1[nH]c2ccc(C(=O)Nc3ccc(F)cc3)cc2c1C | · | · | ? | 14µM*[quencher] | 13µM* | -32%[59 µM]
CCn1c(-c2cc(Cl)ccc2OC)n[nH]c1=S | -5% | -1 | 5% | -5% | -4% | 5.6µM*
CC1(c2ccccc2)CC(c2ccccc2)=Nc2ccccc2N1 (centres undefined) | 15% | -8 | 1% | -25% | ? | ·
COc1ccc([N+](=O)[O-])cc1NC(=O)CSc1ccc2ccccc2c1 | 3% | -11 | ? | ? | -9% | ?
COc1ccc(NC(=O)CC(c2ccccc2)c2ccco2)cc1 (centres undefined) | 45µM* | -5 | -6% | -27% | -18% | ?
O=C(COC(=O)c1ccc(O)cc1)NCC1CCCO1 (centres undefined) | -5% | -1 | 1% | 0% | 0% | -21%
O=C(Nc1ccccc1)Nc1cccc(NC(=O)Nc2ccccc2)c1F | 11% | 0 | · | · | · | 5%
Cc1ccc(C)c(N2CCN(C(=O)c3cccn3-c3nnc(N4CCCCC4)s3)CC2)c1 | · | · | 8% | -13% | ? | ?
COc1cc2[nH]c(=S)nc(NCCCOC(C)C)c2cc1OC | -20% | 1 | -7% | -5% | -5% | 45µM*
O=C(Cn1c(=O)n(-c2cccc(Cl)c2)c(=O)c2sc3ccccc3c21)N1CCCC1 | · | · | -8% | -14% | -7% | -39%[59 µM]
O=C(Nc1nnc(CCN2CCCCC2)s1)c1ccccc1 | -4% | 3 | 9% | -3% | -5% | -5%[59 µM]
CCOC(=O)CC(=O)CSc1nccc(-c2cccnc2)n1 | 56µM* | 0 | -4% | 13% | · | ·
COc1ccc(-c2nsc(SCC(=O)NCc3ccc4c(c3)OCO4)n2)cc1 | -8% | 6 | -6% | -15% | 2% | 25µM*
